From PubChem BioAssay AID504467 (National Center for Advancing Translational Sciences (NCATS), 2011) come the findings set out here.

The campaign covered roughly 330,000 compounds. About 7,700 (2.3%) were called active. Where a call stands in place of a potency, no number is given. Inconclusive results (about 26%) are left out. Calls follow the shape of the dose curve; as a rule, active = well fitted inhibition curve with a large enough effect; inconclusive = small, poorly fitted or top-dose-only effect, or effect the other way; inactive = flat fitted curve, though single readings scatter. This excerpt belongs to a sample that is enriched for actives.
Potency is read from the fitted curve at half-maximal effect.

A short description of the experiment: qHTS screen for small molecules that inhibit ELG1-dependent DNA repair in human embryonic kidney (HEK293T) cells expressing luciferase-tagged ELG1. Also: nearly all actives have a fitted effect of over 55% in size. As to conditions: HEK293T ELG1-luciferase reporter, luminescence, 16 h, DNA damage induced by 5-fluorouridine; series mostly up to 46.1 µM. The gist of the method:
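In this reporter screen, reduction of luminescence relative to DMSO vehicle indicated activity. Compounds and 5-fluorouridine were added together to 2,000 cells per well, incubated for 16 hr at 37 °C, then developed with ONE-Glo.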
For the compound `NS(=O)(=O)c1ccc(NC(=O)COC(=O)c2ccc(Cl)nc2)cc1`, the Potency entry is “inactive”. The same measure for `Cn1c(SCC(=O)N/N=C/c2ccc(O)c(O)c2)nc2ccccc21`: “inactive”; for `Cc1ccc(C(=O)Nc2nnc(C3=COCCO3)o2)cc1C`: “inactive”; for `COC(=O)COc1ccc2oc(=O)cc(C)c2c1`: “inactive”. The same measure for `Cc1ccc(OCC(O)CN2CCN(CC(O)COc3ccc(C)cc3Cl)CC2)c(Cl)c1` (configuration not stated): “inactive”; for `O=C(O)c1ccc(NC(=O)c2cn(-c3ccccc3)nc2-c2ccc(Cl)cc2)cc1`: “inactive”. In the case of `c1ccc2c(CSCc3nc4ccccc4[nH]3)cccc2c1`, the Potency entry is “inactive”. To `O=C(c1ccccc1)c1ccc(C(=O)N2CCN(c3ccccc3)CC2)cc1` belongs “inactive”. To `Cc1nn(-c2ccccc2)c(C)c1NC(=O)COC(=O)c1cc(Cl)ccc1O` belongs “inactive”; to `Cc1ncn(C23CC4CC(CC(O)(C4)C2)C3)n1`, “inactive”; to `CCOc1ncccc1C(=O)OCC(=O)c1c[nH]c2ccccc12`, “inactive”. To `CC(CC(=O)Nc1cc(C(F)(F)F)ccc1Cl)c1ccccc1` (configuration not stated) belongs “inactive”; to `O=C(NCCc1ccccn1)c1cccnc1Oc1ccc(Cl)cc1`, “inactive”.

As for `COc1ccc(CNC(=O)CN(C(=O)c2csnn2)c2cnc3ccccc3c2)cc1`, the Potency entry was “inactive”. The same measure for `Cc1ccccc1Nc1nnc(C)c(=O)[nH]1`: “inactive”.

On to `COc1ccc(-c2cc(C(=O)N(C)CC(=O)Nc3ccccc3Cl)c3ccccc3n2)cc1OC`, for which the Potency was 2.06 µM (active).

With `O=C(Nc1nnc(COc2ccccc2)s1)Nc1ccccc1F`, the Potency entry is “inactive”. Take `C#CCOc1ccccc1/C=C1/C(=O)ON=C1C`: the Potency entry is “inactive”. Regarding `COc1ccc(C(=O)NCC(=O)N/N=C/c2ccc([N+](=O)[O-])s2)cc1OC`, the Potency is 8.2 µM (active).

Regarding `COc1ccc(S(=O)(=O)N(C)C[C@H]2Oc3c(NC(=O)Nc4ccc5c(c4)OCO5)cccc3C(=O)N([C@H](C)CO)C[C@@H]2C)cc1`, the Potency was 11.6 µM (active). To `CCc1cccc(NC(=O)CCC(=O)O)c1` belongs “inactive”; to `O=C1c2cccnc2C(Nc2ccc(S(=O)(=O)N3CCCCCC3)cc2)N1Cc1ccccc1` (configuration not stated), 8.2 µM (active); to `COC(=O)c1cc(NC(=O)c2ccco2)ccc1N1CCOCC1`, “inactive”. As for `Cc1nc(SCC(=O)NC2CCCCC2C)c(C#N)c(C)c1C` (configuration not stated), the Potency entry is “inactive”. The same measure for `COc1ccc(OCC(=O)Nc2ccc(NC(=O)c3ccco3)c(C)c2)cc1`: “inactive”. Turning to `CCC(=O)Nc1ccc(C(=O)Nc2ccc3c(c2)C(=O)N(CC2CCCO2)C3=O)cc1` (configuration not stated), the Potency result is “inactive”. As for `CCOC(=O)c1ccc(N/C(=N/S(=O)(=O)c2ccccc2)c2ccccc2)cc1`, the Potency entry was “inactive”. The same measure for `Cc1nc2ccccc2c2oc(C(=O)NCCCN3CCC(C)CC3)cc12`: “inactive”. To `O=C(Nc1ccc(S(=O)(=O)Nc2ncccn2)cc1)C12CC3CC(CC(C3)C1)C2` belongs “inactive”; to `CN1C2CCC1CC(NC(=O)c1ccc([N+](=O)[O-])cc1)C2` (configuration not stated), “inactive”. `O=C(Cc1ccccc1Cl)N1CCN(c2ccccn2)CC1`: the Potency entry was “inactive”.

As for `COC(=O)c1noc(C)c1-c1ccnn1C(=O)c1ccc(Cl)cc1`, the Potency entry was “inactive”. For `COc1ccccc1C(=O)OCC(=O)Nc1cccc(S(=O)(=O)NC2=NCCCCC2)c1`, the Potency result was “inactive”. `CN1CCC(N(C)S(=O)(=O)c2ccc(NC(=O)c3cccc(C#N)c3)cc2)CC1`: the Potency result is “inactive”.

On to `CN(CC(=O)Nc1ccc(F)cc1)CC(=O)Nc1ccc(Cl)c(S(=O)(=O)N2CCOCC2)c1`, for which the Potency is 18.3 µM (active). The same measure for `O=C(c1ccc(Cl)c([N+](=O)[O-])c1)N1CCN(c2ccccc2)CC1`: “inactive”.

For `Cn1cncc1C#Cc1c(-c2ccsc2)sc2ccccc12`, the Potency entry was “inactive”. To `CCCN(Cc1cc2cccc(C)c2[nH]c1=O)S(C)(=O)=O` belongs “inactive”; to `O=C(C1CCN(C2CCN(Cc3ccc4cc(F)ccc4n3)CC2)CC1)N1CCCC1`, 13 µM (active).

In the case of `Cc1ccc(C(=O)COC(=O)CCN2C(=O)C3C4CCC(C4)C3C2=O)cc1C` (configuration not stated), the Potency entry was “inactive”. To `COC(=O)C1=C(C)NC2=C(C(=O)c3ccccc32)C1c1ccc(-c2ccc(C(=O)O)cc2)o1` (configuration not stated) belongs 20.6 µM (active).

On to `COC(=O)c1ccc(CSc2ccc(S(=O)(=O)N3CCCCC3)cn2)cc1`, for which the Potency entry was “inactive”.

With `Cc1noc(C)c1CSCC(=O)N(CCC(C)C)c1c(N)n(Cc2ccccc2)c(=O)[nH]c1=O`, the Potency entry was “inactive”. On to `C=CCn1c(SCc2nnc(-c3ccccc3)o2)nnc1C(O)c1ccccc1` (configuration not stated), for which the Potency entry is “inactive”. To `C=CCC[C@@H](Cc1ccc(F)cc1)C(=O)O[C@H](CNC(=O)[C@H](CC=C)CC(=O)N(CCO)Cc1ccccc1)c1ccccc1` belongs 20.6 µM (active); to `Cc1[nH]c2ccccc2c1CCN(Cc1cccs1)C(=S)NC(C)(C)C`, “inactive”. The same measure for `COc1ccccc1CNC(=O)C1CCCN(S(=O)(=O)c2cccc3cccnc23)C1` (configuration not stated): “inactive”. For the compound `COC(=O)c1[nH]c2cccc(C)c2c1NC(=O)CN1CCCc2ccccc21`, the Potency was 18.4 µM (active). To `CN(C)CCCN(C(=O)COc1ccccc1)c1nc2c(Cl)cccc2s1` belongs “inactive”.

In the case of `CSc1ncccc1C(=O)Nc1ccc(C)cn1`, the Potency entry was “inactive”. To `CC(C)C[C@H](NC(=O)N1CC(=O)Nc2ccccc21)C(=O)N[C@H](Cc1ccccc1)C(=O)O` belongs “inactive”.

Take `COc1cccc(C(=O)Nc2nnc(S(=O)(=O)N3CCOCC3)s2)c1`: the Potency entry was “inactive”.

Consider `CN(C)/N=C/c1cn(-c2ccccc2)nc1-c1cccnc1`, for which the Potency entry is “inactive”. To `COCCCNc1nc2c(-c3cccc(C(F)(F)F)c3)nnn2c2ccccc12` belongs “inactive”. To `COc1ccccc1CNC(=O)C1CCN(c2nc3ccccc3o2)CC1` belongs “inactive”; to `CC(/C=C/c1ccccc1)=N\NC(=O)C1CC1(C)c1ccccc1` (configuration not stated), 23.1 µM (active); to `COCCCNC(=O)CNC(=O)c1nn(-c2ccc(OC)cc2)c(=O)c2ccccc12`, “inactive”.

In the case of `O=C(c1ccc(Cl)c(S(=O)(=O)N2CCCCC2)c1)N1CCCCCC1`, the Potency result is “inactive”. On to `Cc1ccccc1NC(=O)CSc1nc2ccc(Nc3nc(N4CCOCC4)nc(N4CCOCC4)n3)cc2s1`, for which the Potency is 1.3 µM (active). With `Cc1nc(NC(=O)c2cccc(Cl)c2)sc1-c1csc(Nc2cccc(Cl)c2)n1`, the Potency entry is “inactive”. The same measure for `NC(=O)c1ccc(Nc2ccc3c(c2)CCC3)c([N+](=O)[O-])c1`: 11.6 µM (active); for `CCN(c1ccccc1)S(=O)(=O)c1cc(C(=O)NCc2ccccn2)ccc1C`: “inactive”; for `COc1ccc2oc(C)c(NC(C)=O)c2c1`: “inactive”. In the case of `CCOC(=O)C1=C(c2ccc(OC)cc2)C(=O)c2ccccc2C1=O`, the Potency was 2.91 µM (active). On to `Cc1ccc2c(c1)C(c1ccccc1)N(C(=O)c1ccc(F)cc1)CC(=O)N2` (configuration not stated), for which the Potency result is “inactive”. Take `O=C(NCC(c1cccs1)N1CCOCC1)c1cc(Cl)ccc1[N+](=O)[O-]` (configuration not stated): the Potency result was “inactive”. To `COc1ccc(C)cc1NC(=O)CCC(=O)Nc1nnc(C(F)(F)F)s1` belongs “inactive”.

On to `COc1ccc(CCN(C(=O)COc2ccccc2)c2nc(-c3ccccc3)cs2)cc1OC`, for which the Potency is 23.1 µM (active). The same measure for `Cc1ccc(NC(=S)NCCN2CCOCC2)cc1`: “inactive”. The same measure for `CC(Oc1ccc2c(-c3ccccc3)cc(=O)oc2c1)C(=O)NC(Cc1c[nH]c2ccccc12)C(=O)O` (configuration not stated): “inactive”. As to `CS(=O)(=O)N1CCN(C(=O)c2cc3ccccc3oc2=O)CC1`, the Potency entry is “inactive”. To `CCOC(=O)C1=C(CCc2ccccc2)NC(=O)NC1c1ccc2ccccc2c1` (configuration not stated) belongs “inactive”. To `CCCCCCC(=O)Nc1nc(C)c(-c2csc(Nc3cc(Cl)ccc3OC)n2)s1` belongs “inactive”; to `COc1ccc(NS(=O)(=O)c2ccc(N3CCOCC3)c(NC(=O)c3ccccc3Br)c2)cc1`, “inactive”; to `O=C(/C=C\c1cn(-c2ccccc2)nc1-c1cccs1)N1CCOCC1`, 16.4 µM (active). The same measure for `COc1ccc(Cc2nnc(SCC(=O)N(c3ccccc3)C(C)C)n(N)c2=O)cc1`: “inactive”; for `COc1ccccc1N1CCN(C(=O)Cn2nnc(-c3cccs3)n2)CC1`: “inactive”. Consider `CCOC(=O)C1CCN(S(=O)(=O)c2c(C)noc2C)CC1`, for which the Potency entry was “inactive”. `O=C(CN1CCCCC1)N1c2ccccc2Sc2ccc(C(F)(F)F)cc21`: the Potency entry was “inactive”. For the compound `N#C/C(=C(/O)COc1cccc2ccccc12)c1nc2ccccc2[nH]1`, the Potency result is “inactive”.

As for `COc1ccc(Nc2ncnc3sc(-c4ccccc4)cc23)c(OC)c1`, the Potency result is “inactive”. To `COC(=O)CSc1nc2ccccc2c(=O)n1Cc1ccccc1` belongs “inactive”. The same measure for `O=C(CCc1nc2sc3c(c2c(=O)[nH]1)CCCC3)NCC(=O)Nc1ccccc1Br`: “inactive”. To `CC[C@]12c3[nH]c4ccc(Cl)cc4c3CCN1C(=O)[C@@H](CC(=O)NCCCOC)C[C@@H]2C(=O)N1CCN(C(=O)c2ccco2)CC1` belongs “inactive”; to `COc1ccc(CNC(=O)/C(C#N)=C/c2cccc(OC)c2OC)cc1`, “inactive”; to `COc1ccc(NC(=O)c2sc(N3CCOCC3)nc2-c2ccccc2)c(OC)c1`, 13 µM (active). Turning to `COc1ccccc1C(=O)NCCn1cc(SCC(=O)NCc2ccco2)c2ccccc21`, the Potency was 25.9 µM (active). To `Cc1ccc([C@@H]2CC=C(C(=O)O)[C@H](c3cccc(Cl)c3)N2S(=O)(=O)c2ccc(C)cc2)cc1` belongs “inactive”; to `Cc1cccc(-c2oc3ccc(-c4ccc5c(c4)OCO5)cc3c2C#Cc2cncn2C)c1`, “inactive”. The same measure for `COCCNc1nc(N)c([N+](=O)[O-])c(N2CCCCCC2)n1`: “inactive”; for `COc1cc(OC)cc(C(=O)N[C@H](C(=O)NNC(=O)c2ccc(Br)cc2)C(C)C)c1`: “inactive”.

`COc1ccc(/C=C/C(=O)OCC(=O)NC2CCCCCC2)cc1OC`: the Potency result is “inactive”. Turning to `COc1cc(C2CC(=O)c3cnc(NC(C)=O)nc3C2)cc(OC)c1OC` (configuration not stated), the Potency entry is “inactive”. As for `COc1ccc(N2CCN(c3ccc([N+](=O)[O-])cc3Cl)CC2)cc1`, the Potency result was “inactive”. The same measure for `O=C(Nc1ccncc1)c1c(F)cccc1F`: 6.51 µM (active); for `CCc1ccccc1NC(=O)CN(C)C(=O)c1cc(C2CC2)nn1-c1ccccc1`: “inactive”; for `O=C(c1ccccc1)N1N=C(c2ccccc2O)CC1c1ccc(Br)cc1` (configuration not stated): “inactive”.
